Experimental data taken from PubChem BioAssay.
Values without a mark were called inactive. No rule for the calls is given here.

Each molecule was assayed against Pantothenate synthetase (Mycobacterium tuberculosis (strain ATCC 25618 / H37Rv)) (UniProt P9WIL5) (assay: Coupled enzyme confirmation of inhibitors against recombinant Mtb PanC (AID 375;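 also: 0% = full reaction with vehicle and 100% = no enzyme background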)). Conditions: coupled enzyme assay; at 10 µM, stronger effect = higher value.
Pantothenate synthetase (Mycobacterium tuberculosis (strain ATCC 25618 / H37Rv)), sequence (P9WIL5 whole entry, looked up): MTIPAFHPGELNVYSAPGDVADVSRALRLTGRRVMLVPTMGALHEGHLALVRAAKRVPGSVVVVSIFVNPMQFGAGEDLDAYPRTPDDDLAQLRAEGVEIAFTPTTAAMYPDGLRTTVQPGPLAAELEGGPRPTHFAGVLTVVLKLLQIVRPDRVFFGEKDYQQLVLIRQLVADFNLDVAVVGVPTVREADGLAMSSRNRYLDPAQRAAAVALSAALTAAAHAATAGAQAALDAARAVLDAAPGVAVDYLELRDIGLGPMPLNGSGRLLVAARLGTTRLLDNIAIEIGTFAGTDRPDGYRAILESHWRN

| Compound | inhibition [%] |
| --- | --- |
| CCCCOc1ccc(CC(=O)NO)cc1 | 9 |
| COc1cc2c(cc1OC)-c1nnc(-c3cccs3)n1C(C)(C)C2 | 0 |
| COC(=O)c1sc(N2C(=O)C(O)=C(C(=O)c3ccc(C)o3)C2c2ccc(F)cc2)nc1C (stereo not drawn) | 8 |
| Cn1c(=O)c2c([nH]c(=O)n2C)n(C)c1=O | 0 |
| CCCC(=O)Nc1nnc(Sc2ccc(N(C)C)cc2)s1 | 0 |
| OC(CNCCc1ccccc1)c1ccccc1 (stereo not drawn) | 2 |
| O=C(Nc1ncc(Br)s1)C1CCCN1S(=O)(=O)c1cccc2cccnc12 (stereo not drawn) | 0 |
| Cn1nc(CC(=O)Nc2ccc(N3CCN(C(=O)OC(C)(C)C)CC3)cc2)c2ccccc2c1=O | 0 |
| Cc1cc(OCC(O)CN2CCN(CCO)CC2)ccc1C(C)C (stereo not drawn) | 8 |
| CCS(=O)(=O)NCCc1cc2c(OC)ccc(OC)c2[nH]c1=O | 3 |
| CC(CN1CCCCC1)OC(=O)c1ccc2c(c1)OCO2 (stereo not drawn) | 0 |
| Cc1cc(C)n(CCCNC(=O)c2ccc(S(=O)(=O)NCc3ccco3)cc2)n1 | 3 |
| CC(C)(C)NC(=O)COC(=O)c1snc(C(=O)NC2CCCCC2)c1N | 3 |
| CCC(C(=O)O)n1c(C(F)(F)F)nc2ccccc21 (stereo not drawn) | 4 |
| CCOc1cccc(OCCOCCN2CCCC2)c1 | 8 |
| COc1cccc(C2=NOC(C(=O)Nc3ccc(C(C)=O)cc3)C2)c1 (stereo not drawn) | 0 |
| COCC(=O)NC(c1ccccc1)c1ccccc1 | 7 |
| CC(=O)OC1CSc2nc3ccccc3n2C1 (stereo not drawn) | 0 |
